In the library only some 2.3% were active in any assay of this set; here they are far more common.
USP1 inh = Inhibitors of USP1/UAF1: Primary Screen | AID 743255, 2014 | Potency, µM (series often up to 57.1 µM), without a hit: top-dose activity change, negative = inhibition, most hits filed as inhibitors | 0.23% of 390,000 active | recombinant USP1/UAF1, Ub-Rhodamine cleavage fluorescence | Ubiquitin carboxyl-terminal hydrolase 1 (Homo sapiens), O94782; further: potency means the concentration at half of the fitted maximal effect; nearly all actives have a fitted effect of over 60% in size
Target sequence (O94782 whole entry, looked up): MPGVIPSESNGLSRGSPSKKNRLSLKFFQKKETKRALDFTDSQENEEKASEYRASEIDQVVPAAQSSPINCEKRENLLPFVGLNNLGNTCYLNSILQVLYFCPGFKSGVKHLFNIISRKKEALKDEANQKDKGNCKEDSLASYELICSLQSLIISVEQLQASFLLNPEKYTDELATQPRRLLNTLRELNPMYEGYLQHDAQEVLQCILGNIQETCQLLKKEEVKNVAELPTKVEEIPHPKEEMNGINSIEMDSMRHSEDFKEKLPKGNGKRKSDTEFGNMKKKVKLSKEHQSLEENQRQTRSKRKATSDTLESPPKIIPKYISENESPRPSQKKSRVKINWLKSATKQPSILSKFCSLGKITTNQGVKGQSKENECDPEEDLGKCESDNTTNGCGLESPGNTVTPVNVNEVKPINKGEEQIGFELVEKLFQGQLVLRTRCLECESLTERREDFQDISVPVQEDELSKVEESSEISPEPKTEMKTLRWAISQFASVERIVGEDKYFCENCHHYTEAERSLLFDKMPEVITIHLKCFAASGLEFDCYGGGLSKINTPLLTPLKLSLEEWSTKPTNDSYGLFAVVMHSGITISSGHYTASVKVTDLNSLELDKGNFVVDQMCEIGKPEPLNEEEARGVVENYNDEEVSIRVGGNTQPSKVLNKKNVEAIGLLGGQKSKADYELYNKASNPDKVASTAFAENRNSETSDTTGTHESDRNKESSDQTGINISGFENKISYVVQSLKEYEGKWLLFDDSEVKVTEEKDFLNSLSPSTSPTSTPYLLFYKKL
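In this screen, compounds sit with the deubiquitinase complex (1nM) for 15 min at room temperature before Ub-Rho is added at 150nM final. Fluorescence rise is then followed for 6 reads every 60 seconds.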
Tau fluor cs = Counterscreen qHTS for Inhibitors of Tau Fibril Formation, Fluorescence Polarization; Potency, µM (doses to about 57.7 µM), for the others: at the top dose activity change, negative = decrease; tau K18 P301L Alexa594 fluorescence, heparin fibrillization; 0.93% of 280,000 active; further: potency means the concentration at half of the fitted maximal effect; nearly all actives have a fitted effect of over 55% in size
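Human K18 P301L tau (15 uM unlabeled plus 0.24 uM Alexa 594-labeled, final) in 100 mM sodium acetate pH 7 was mixed with compound and 20 uM heparin and incubated 6 hr at 37 C.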
FBPA coupling cs = qHTS Assay for Inhibitors of Fructose-1,6-bisphosphate Aldolase from Giardia Lamblia: Coupling assay counterscreen | activity change, negative = inhibition, % at 58.2 µM, hits read low | coupling enzyme system counterscreen, AmpLite Red fluorescence | 0.67% of 290,000 active; in the data active means activity change below about -30%
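First, compound is pin-transferred into glyceraldehyde-3-phosphate coupling-enzyme reagent at 57.5 uM final and held 10 min at RT. Next, substrate, coupling system and AmpLite Red are added. After 20 min RT, fluorescence (525/598 nm) is read.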
Tau ThT inhib = qHTS for Inhibitors of Tau Fibril Formation, Thioflavin T Binding; recombinant tau K18 P301L (four-repeat tau fragment), heparin-induced fibrillization, ThT fluorescence; AID 1460, 2008; Microtubule-associated protein tau (Homo sapiens), P10636; Potency, µM (series often up to 57.4 µM), without a hit: at the top dose activity, negative = inhibition, hits mostly inhibitors; 2.1% of 270,000 active; further: potency means the concentration at half of the fitted maximal effect; nearly all actives have a fitted effect of over 55% in size
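Recombinant human tau K18 fragment […] carrying P301L, 15 uM unlabeled plus 0.24 uM Alexa 594-labeled, was fibrillized with 20 uM heparin in 100 mM sodium acetate pH 7 for 6 hr at 37 C; 30 uM ThT fluorescence read after 1 hr.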
Tau fibril FP = qHTS for Inhibitors of Tau Fibril Formation, Fluorescence Polarization; Microtubule-associated protein tau (Homo sapiens), P10636; K18 P301L tau heparin fibrillization, Alexa594 FP, 6 h; Potency, µM (series often up to 57.7 µM), inactives show at the top dose activity, negative = inhibition, most hits filed as inhibitors; 0.39% of 280,000 active; further: potency means the concentration at half of the fitted maximal effect; nearly all actives have a fitted effect of over 55% in size
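Compound effects on tau fibrillization are measured by Alexa 594 fluorescence polarization (ex 555, em 632 nm). K18 P301L tau is used at 15 uM with 0.24 uM labeled tracer, and 20 uM heparin induces aggregation over 6 hr at 37 C.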
The depositor's hits bear a star; ? = inconclusive; · = no result given; ! = a repeat was not active; [ ] = remark or other dose. Unless noted, the call rests on the fitted dose curve; in most records, active means well fitted curve in the direction sought with a large enough effect; inconclusive means small, poorly fitted or top-dose-only effect, or another doubt; inactive means no such curve, though single readings can be large; an effect the other way counts as inactive or inconclusive. On the % scale 0 is the no-effect control and ±100 the full control effect.

SMILES	USP1 inh	Tau fluor cs	FBPA coupling cs	Tau ThT inhib	Tau fibril FP
Cn1cc(S(=O)(=O)N2CCCCC2)cc1C(=O)N1CCN(c2ccc(F)cc2)CC1	-3%	-1%	·	4%	0%
Nc1c(C(=O)Nc2ccc(Cl)cc2F)sc2nc(-c3cccs3)ccc12	?	2.2µM*[quencher]	·	?	-12%
Fc1ccc(Nc2ccnc(-c3ccccc3C(F)(F)F)n2)cc1	·	·	-2	·	·
COc1ccc(C(=O)OCC(=O)c2ccc(C3CCCCC3)cc2)cc1	-2%	-21%	1	-21%	?
CCCCN(C)CC(O)Cn1cc(/C=C/C(=O)c2ccc(C)cc2)c2ccccc21 (stereo not drawn)	?	?	0	14µM*	-4%
COc1ccc(OC)c(C2CC(=O)N3CN(c4ccccc4)CSC3=C2C#N)c1 (stereo not drawn)	-23%	?	-18	28µM*	16µM*
CC1CCN(C2=C(NS(=O)(=O)c3ccccc3)C(=O)c3ccccc3C2=O)CC1	?	11µM*[quencher]	-30	13µM*	?
Cc1cc(C)cc(NC(=O)Nc2ccc3nc(N4CCN(C)CC4)cc(C)c3c2)c1	-18%	7.9µM*[quencher]	·	?	?
CC(C)(N)C(=O)N[C@@H](Cc1cnc[nH]1)C(=O)N[C@H](Cc1ccc2ccccc2c1)C(=O)N[C@H](Cc1ccccc1)C(=O)N[C@@H](CCCCN)C(N)=O	·	·	2	·	·
O=C(N=Nc1c(O)n(Cc2ccccc2)c2ccccc12)c1cc2ccccc2cc1O	-14%	-23%	4	13µM*	?
Cc1ccc(CNS(=O)(=O)c2cc(C(=O)Nc3ccc(C(C)C)cc3)ccc2F)cc1	-27%	?	·	-4%	?
CCN1/C(=C/C=C/c2oc3ccc(-c4ccccc4)cc3[n+]2CC)Oc2ccc(-c3ccccc3)cc21	·	4µM*[fluorescent]	-1	?	?
C=C(C)COc1ccc(-c2[nH]ncc2-c2ccc(OC)c(OC)c2)c(O)c1	-24%	25µM*[quencher]	-11	-10%	8%
O=C1C=CC(=O)c2c(O)c(N3CCN(CCO)CC3)c(Cl)c(O)c21	2.8µM*	·	·	·	·
COc1ccc(N=Cc2nc(-c3ccco3)oc2O)cc1	-17%	?	0	16µM*	7%
Nc1ccc(-c2nc(-c3ccccc3)nc3ccccc23)cc1	-10%	·	-1	·	·
COC(=O)c1oc2ccc(OC)cc2c1N	-11%	-10%	2	-15%	6%
COc1ccc(-c2csc(Nc3cc(C)ccn3)n2)cc1OC	-13%	·	-3	·	·
CCC(=O)N1CCN(c2ccc(NC(=S)NC(=O)c3ccc(OC)c([N+](=O)[O-])c3)cc2)CC1	-1%	?	0	2.5µM*	?
COc1ccc(C(=O)/C=C/Nc2ccc([N+](=O)[O-])cc2C)c(OC)c1	52%	-28%	1	?	?
O=C(O)c1cc(/C=C/c2ccc(N3CCOCC3)c([N+](=O)[O-])c2)nc2ccccc12	-29%	-22%	-1	14µM*	-5%
O=C(O)/C=C/c1ccc([N+](=O)[O-])o1	-5%	-4%	6	-7%	-3%
COc1cc(OC)c(C2CC(=O)N3CN(c4ccccc4C)CSC3=C2C#N)cc1OC (stereo not drawn)	·	-24%	-28	28µM*	32µM*
Cc1ccc[n+](/C(C(=S)NCc2ccco2)=C(/[O-])c2ccccc2Cl)c1	7%	-10%	-32*	-8%	-10%
Cc1ccc(-c2csc(NC(=O)c3cc([N+](=O)[O-])ccc3N3CCOCC3)n2)cc1	-19%	-12%	-2	-3%	4%
SMILES	USP1 inh	Tau fluor cs	FBPA coupling cs	Tau ThT inhib	Tau fibril FP
N#CC(C#N)=C1C=CC=CN1/C(=C\c1ccco1)C(=O)c1ccccc1	-22%	?	-1	14µM*	20µM*
Cc1ccc(C(=O)NCC(=O)OCN2C(=O)c3ccccc3C2=O)cc1C	-11%	·	·	·	·
COc1ccc(-c2nc(C)c(CCNC(=O)C(=O)Nc3cc(C)cc(C)c3)s2)cc1OC	-25%	-6%	·	?	1%
CC(C)N1CCN(c2ccc(C(=O)c3c(-c4ccc(O)cc4)sc4cc(O)ccc34)cc2)CC1	·	·	2	·	·
COc1ccc(N2C(=O)C(Cl)=C(N3CCOCC3)C2=O)cc1	0%	·	4	·	·
O=C(NCCc1ccccc1)C(=O)NCC(c1cccnc1)N1CCN(c2ccccc2F)CC1 (stereo not drawn)	8%	3%	·	2%	-1%
COc1ccc(CCNC(=O)c2ccc(Nc3nc4ccccc4n4nnnc34)cc2)cc1OC	-7%	-17%	·	-13%	-5%
N#C/C(=N\Nc1ccccc1Cl)C(=O)c1ccccc1	-12%	-22%	-3	20µM*	?
COc1ccc(Nc2nc(S(=O)(=O)c3ccc(C)cc3)c(Cl)s2)cc1	-5%	10µM*[quencher]	-5	-17%	4%
O=C(O)CCCCCn1c(O)c(C=C2N=c3ccccc3=N2)sc1=S	-23%	?	6	13µM*	18%
FC(F)(F)c1cnc(Sc2nc3nccc(-c4ccc(Cl)cc4)n3n2)c(Cl)c1	-9%	-11%	-55*	1%	-1%
CC(=O)OCCCNc1cc(SCc2ccco2)c2nonc2c1[N+](=O)[O-]	0%	7.1µM*[quencher]	-3	7.9µM*	?
O=C1/C(=C/c2ccccc2)Nc2ccccc21	?	-27%	-2	13µM*	9%
Cc1ccccc1-c1nnc(CN2CCN(c3cc(Cl)ccc3C)CC2)o1	-3%	-10%	·	?	7%
CCCCC1=CC2=C(c3ccco3)C(=O)C(C)(OC(=O)c3ccc(OC)cc3)C(=O)C2=CN1CCCCO (stereo not drawn)	2%	-13%[11.6 µM]	-6	?	-4%[11.6 µM]
CC1(C)C(=O)N(CC(=O)Nc2ccc(Br)cc2F)c2ccccc21	?	-10%	·	-4%	-1%
COc1ccc(N2CC(NC(=O)c3ccco3)CC2=O)cc1OC (stereo not drawn)	-6%	6%	·	3%	5%

High-throughput results (PubChem)
